Calls of active or inactive are those of the source.
How the values were obtained:
[1] = system: Human papillomavirus type 1a protein E7 (residues 44-93); assay: small molecules binding HPV E7 44-93 – biochemical, small-molecule microarray, residues 44-93, 635 nm fluorescence, primary screen (AID 1108); settings: fluorescence 635 nm, higher = more signal;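 further: E7 fragment applied at 1 µg/mL in TBST for 1 h at 4 C; score combines spot fluorescence with its signal to noise ratio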
[2] = hepatitis C replication reporter changes, two-sided – Huh7 cells, luciferase reporter, HCV replication inhibitor project, primary screen (AID 1109); settings: Huh7 HCV replicon luciferase reporter, 48 h; higher = more signal;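 further: huh7 hepatoma cells harbouring a luciferase neomycin HCV replicon reporter; luciferase luminescence as measure of HCV replicon replication; test concentration not given here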
[3] = biological target: Left-right determination factor 2 (Homo sapiens) (UniProt O00292); assay: small molecules binding LEFTY2 protein – biochemical, small-molecule microarray, 635 nm fluorescence scan, primary screen (AID 1110); settings: higher = more signal
Chain of Left-right determination factor 2 (Homo sapiens) (O00292 whole entry, looked up): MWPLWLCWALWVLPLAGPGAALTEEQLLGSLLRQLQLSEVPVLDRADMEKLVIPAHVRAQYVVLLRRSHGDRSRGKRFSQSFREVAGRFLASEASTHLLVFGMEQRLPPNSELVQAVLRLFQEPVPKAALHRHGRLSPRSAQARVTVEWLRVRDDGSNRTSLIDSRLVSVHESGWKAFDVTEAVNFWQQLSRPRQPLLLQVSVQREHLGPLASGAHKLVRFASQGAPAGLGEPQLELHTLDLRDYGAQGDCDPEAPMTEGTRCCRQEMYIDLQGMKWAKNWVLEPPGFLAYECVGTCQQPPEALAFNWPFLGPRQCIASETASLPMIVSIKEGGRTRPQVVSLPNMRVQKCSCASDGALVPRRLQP

[4] = biological target: Calmodulin-1 (Homo sapiens) (UniProt P0DP23); assay: small molecules binding calmodulin-1 with EGTA – biochemical, small-molecule microarray, Cy5-labelled CALM1, profiling panel (AID 1111); settings: Cy5-CALM1 binding fluorescence, higher = more signal;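 further: labelled calmodulin applied in Tris saline Tween buffer holding calcium plus EGTA and DTT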
[5] = biological target: Calmodulin-1 (Homo sapiens) (UniProt P0DP23); assay: small molecules binding Ca-loaded calmodulin-1 – biochemical, small-molecule microarray, Cy5-labelled CALM1, plus calcium, artefact control for SMM control-protein annotation, profiling panel (AID 1112); settings: Cy5-CALM1 binding fluorescence, higher = more signal;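 further: score merges spot fluorescence with signal to noise from triplicate slides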
[6] = probe aWnt5a binding to arrayed compounds – biochemical, biotinylated probe, 635/667 nm fluorescence, primary screen (AID 1113); settings: small-molecule microarray, higher = more signal;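 further: score merges 667 nm fluorescence intensity with signal-to-noise per printed feature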
[7] = probe aShh binding to arrayed compounds – biochemical, biotinylated probe, 635/667 nm fluorescence, primary screen (AID 1114); settings: small-molecule microarray, higher = more signal;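 further: probe is biotin-labelled aShh protein from a stem cell growth factor screen; measures binding of labelled protein to compounds printed on the slide; score merges feature fluorescence at 667 nm with signal-to-noise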
[8] = probe aNog binding to arrayed compounds – biochemical, biotinylated probe, 635/667 nm fluorescence, primary screen (AID 1115); settings: small-molecule microarray, higher = more signal;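 further: probe is biotinylated aNog protein used at 0.15 µg/mL for 1 h at 4 C; z-score combines 667 nm fluorescence of each spot with its signal to noise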
[9] = biological target: Torsin-1A-interacting protein 1 (Homo sapiens) (UniProt Q5JTV8); assay: compound microarray binding of lysate hLAP1 – cell lysate, small-molecule microarray, COS7 lysate, 635/667 nm fluorescence, primary screen (AID 1116); settings: 635 nm fluorescence, higher = more signal
Chain of Torsin-1A-interacting protein 1 (Homo sapiens) (Q5JTV8 whole entry, looked up): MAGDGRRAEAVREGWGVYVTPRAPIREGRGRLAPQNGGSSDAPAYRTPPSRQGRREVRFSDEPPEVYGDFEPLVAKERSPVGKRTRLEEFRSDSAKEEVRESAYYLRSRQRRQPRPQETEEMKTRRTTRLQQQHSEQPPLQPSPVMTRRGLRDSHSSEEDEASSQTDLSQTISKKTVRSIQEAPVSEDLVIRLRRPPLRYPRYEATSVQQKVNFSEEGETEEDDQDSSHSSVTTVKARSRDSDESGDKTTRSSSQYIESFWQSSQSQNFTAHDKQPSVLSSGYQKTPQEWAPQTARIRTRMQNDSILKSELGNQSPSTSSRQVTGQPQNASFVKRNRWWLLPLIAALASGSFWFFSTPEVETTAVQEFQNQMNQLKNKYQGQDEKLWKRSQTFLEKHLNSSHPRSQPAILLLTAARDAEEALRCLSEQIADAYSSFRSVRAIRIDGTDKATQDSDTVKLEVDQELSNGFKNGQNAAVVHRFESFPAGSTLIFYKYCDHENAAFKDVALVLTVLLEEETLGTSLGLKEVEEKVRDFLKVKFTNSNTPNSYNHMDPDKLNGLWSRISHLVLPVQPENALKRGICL

[10] = biological target: Alpha-bungarotoxin (Bungarus multicinctus) (UniProt P60615); assay: compounds binding labelled alpha-BTX control protein – biochemical, small-molecule microarray, Alexa647 label, 635/667 nm fluorescence, artefact control for SMM control protein annotation, profiling panel (AID 1117); settings: alpha-BTX-A647 binding fluorescence, higher = more signal
Chain of Alpha-bungarotoxin (Bungarus multicinctus) (P60615 whole entry, looked up): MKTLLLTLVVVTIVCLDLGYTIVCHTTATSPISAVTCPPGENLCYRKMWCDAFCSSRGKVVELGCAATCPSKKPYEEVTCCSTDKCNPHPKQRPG

Albumin (Bos taurus) = Albumin (Bos taurus) (UniProt P02769); assay: compounds binding labelled BSA control protein – biochemical, small-molecule microarray, Alexa647 label, 635/667 nm fluorescence, artefact control for SMM control protein annotation, profiling panel (AID 1118); settings: BSA-A647 binding, fluorescence 635 nm, higher = more signal;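 further: score merges 667 nm emission intensity and signal-to-noise per printed compound spot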
Chain of Albumin (Bos taurus) (P02769 whole entry, looked up): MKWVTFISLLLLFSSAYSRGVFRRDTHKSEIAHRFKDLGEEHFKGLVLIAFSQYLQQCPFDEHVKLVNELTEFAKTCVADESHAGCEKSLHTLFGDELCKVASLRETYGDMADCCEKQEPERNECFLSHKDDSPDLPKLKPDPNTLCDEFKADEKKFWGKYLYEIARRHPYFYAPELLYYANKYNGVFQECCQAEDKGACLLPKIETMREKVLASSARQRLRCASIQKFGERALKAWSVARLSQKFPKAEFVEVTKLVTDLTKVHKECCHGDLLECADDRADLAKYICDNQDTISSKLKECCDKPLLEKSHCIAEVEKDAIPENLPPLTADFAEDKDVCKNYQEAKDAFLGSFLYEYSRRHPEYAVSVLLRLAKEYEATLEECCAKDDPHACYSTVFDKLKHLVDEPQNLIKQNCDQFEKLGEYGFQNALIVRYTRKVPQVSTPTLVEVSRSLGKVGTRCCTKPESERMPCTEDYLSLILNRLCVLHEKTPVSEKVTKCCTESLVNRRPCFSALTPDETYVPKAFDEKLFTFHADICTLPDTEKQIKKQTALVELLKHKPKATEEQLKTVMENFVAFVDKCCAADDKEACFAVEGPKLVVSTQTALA

[11] = probe aXIP binding to arrayed compounds – biochemical, NeuroSMM set, 635/667 nm fluorescence, primary screen (AID 1119); settings: small-molecule microarray, higher = more signal, called active from +8 up or from −8 down;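 further: probe is the protein aXip251-270 applied at 1 µg/mL to compound-printed slides; binding of probe to printed compounds measured as 667 nm fluorescence plus signal to noise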
[12] = probe aNOTCH3 binding on compound microarray – biochemical, small-molecule microarray, 635/667 nm fluorescence, primary screen (AID 1120); settings: higher = more signal;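 further: probe is a biotin-tagged antibody raised against NOTCH3 rather than NOTCH3 protein; score merges spot fluorescence near 667 nm with spot signal to noise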
[13] = probe aNOTCH2 binding on compound microarray – biochemical, small-molecule microarray, 635/667 nm fluorescence, primary screen (AID 1121); settings: higher = more signal;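 further: score merges feature fluorescence read at 667 nm with its signal to noise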
[14] = biological target: Carbonic anhydrase 2 (Homo sapiens) (UniProt P00918); assay: compounds binding carbonic anhydrase 2 – biochemical, small-molecule microarray, Alexa647-labelled CAII, profiling panel (AID 1122); settings: CAII-A647 binding fluorescence, higher = more signal
[15] = COS7 lysate on small-molecule microarray, probe aHis, 635 nm (AID 1123); settings: COS7 cell lysate, fluorescence, higher = more signal;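 further: z-score combines 667nm fluorescence intensity with signal-to-noise per printed compound spot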
[16] = probe aLAP1 signal on lysate-treated microarray – cell lysate, small-molecule microarray, COS7 lysate, primary screen (AID 1124); settings: probe aLAP1, fluorescence, higher = more signal;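 further: lysate comes from COS7 cells expressing LAP1 and is applied at 0.3 µg/mL; score merges spot fluorescence near 667 nm with signal-to-noise over triplicate slides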
Sam68 (KHDRBS1) = assay: compounds binding KHDRBS1 protein – biochemical, small-molecule microarray, 635 nm fluorescence, primary screen (AID 1125); settings: higher = more signal;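 further: score merges 667 nm channel intensity with signal to noise over triplicate slides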
[17] = system: Chordin-like protein 2 (CHRDL2); assay: compounds binding chordin-like 2 – biochemical, small-molecule microarray, 635 nm fluorescence, primary screen (AID 1126); settings: fluorescence 635 nm, higher = more signal;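 further: printed compound slides probed with Chrdl2 protein at 4 µg/mL for 1 h at 4 C; score merges 667 nm emission intensity with signal to noise over three replicate slides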
[18] = biological target: Concanavalin-A (Canavalia ensiformis) (UniProt P02866); assay: compounds binding concanavalin A lectin – biochemical, small-molecule microarray, Alexa647 label, 635 nm, artefact control for SMM control protein annotation, primary screen (AID 1127); settings: ConA-A647 binding fluorescence, higher = more signal;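 further: z combines 667 nm emission intensity with signal-to-noise across three replicate slides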
Chain of Concanavalin-A (Canavalia ensiformis) (P02866 whole entry, looked up): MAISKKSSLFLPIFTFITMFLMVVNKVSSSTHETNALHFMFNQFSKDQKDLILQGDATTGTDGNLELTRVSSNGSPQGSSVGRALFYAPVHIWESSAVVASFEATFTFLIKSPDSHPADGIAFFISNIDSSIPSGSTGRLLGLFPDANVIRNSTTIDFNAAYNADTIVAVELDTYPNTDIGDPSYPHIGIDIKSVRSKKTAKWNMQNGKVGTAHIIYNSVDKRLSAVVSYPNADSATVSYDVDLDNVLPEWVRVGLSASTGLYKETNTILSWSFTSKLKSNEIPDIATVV

SMILES | composite z-score [1] | z-score [2] | composite z-score [3] | composite z-score [4] | composite z-score [5] | composite z-score [6] | composite z-score [7] | composite z-score [8] | composite z-score [9] | composite z-score [10] | composite z-score (Albumin (Bos taurus)) | composite Z-score [11] | composite z-score [12] | composite z-score [13] | composite z-score [14] | composite z-score [15] | composite z-score [16] | composite z-score (Sam68 (KHDRBS1)) | composite z-score [17] | composite z-score [18]
COC(=O)CC=C[C@@H](C)[C@@H](C=NO[C@@H](C)c1cc(-c2c(C)cc(C)cc2C)no1)NS(=O)(=O)c1ccc(C)cc1 | -0.707 | -1.6 | -1.36 | -0.3 | 0.573 | -0.202 | -0.138 | 0.0011 | -0.436 | -0.744 | -0.356 | -0.136 (inactive) | -0.197 | -0.115 | -0.6 | -0.238 | -0.565 | -0.723 | -0.674 | -0.985
CCOC(=O)[C@H](CC(C)C)NC(=O)CCC1CC(OC(=O)NCc2cccc3ccccc23)CC2(CCCC(COC(=O)NCc3ccncc3)O2)O1 (stereo not given in full) | 1.38 | -1 | 0.554 | -0.118 | -0.376 | 0.0037 | -0.0146 | -0.036 | 0.526 | 0.267 | 0.323 | -0.0775 (inactive) | -0.0658 | -0.14 | 0.215 | 0.502 | 0.218 | 1.29 | 0.351 | 0.67
CCOC(=O)[C@H](CC(C)C)NC(=O)CCC1CC(OC(=O)NCc2ccc3c(c2)OCO3)CC2(CCCC(COC(=O)NCc3cccc(C(F)(F)F)c3)O2)O1 (stereo not given in full) | 0.323 | -1.44 | 0.227 | 0.0753 | -0.259 | -0.148 | -0.138 | -0.316 | -0.0298 | 0.111 | -0.232 | -0.104 (inactive) | -0.136 | -0.169 | 0.284 | 0.292 | -0.37 | 0.119 | 0.192 | 0.0441
CO[C@@H]1COC(=O)[C@H](CCSC)NC(=O)CC=C[C@@H](C)COC(=O)CCC[C@H]1C | -1.18 | -0.346 | 1.65 | -1.94 | -2.51 | -0.175 | -0.214 | -0.472 | 0.813 | -0.354 | -0.978 | 1.81 (inactive) | -0.0284 | -0.147 | -0.654 | -1.31 | 1.01 | 0.973 | 1.68 | -1.11
COC(=O)CC=C[C@@H](C)[C@@H](C=NOC[C@@H](O)[C@H]1O[C@@H]2OC(C)(C)O[C@@H]2[C@H]1O)NS(=O)(=O)c1ccc(C)cc1 | 0.496 | -0.499 | 0.417 | 0.0636 | -0.627 | -0.0882 | -0.715 | 0.0416 | 0.167 | 0.101 | -0.0786 | -0.72 (inactive) | -0.215 | -0.289 | -0.0777 | -0.152 | -0.372 | 0.524 | 0.42 | -0.137
CC(C)=CCCC(C)=CCON=C1C[C@@H](O)[C@@H](O)[C@@H]2[C@@H]3C(=O)N(C[C@@H]4CCCO4)C(=O)[C@@H]3CC[C@H]12 | 1.11 | -0.0626 | 0.957 | 0.0209 | 0.228 | -0.0783 | 0.0952 | -0.278 | 0.986 | 1.15 | 0.816 | 0.365 (inactive) | 0.121 | -0.0651 | 0.22 | 0.401 | -0.592 | 1.3 | 1.3 | 1.13
CCOC(=O)[C@H](Cc1ccccc1)NC(=O)CCC1CC(OC(=O)NCc2cccc3ccccc23)CC2(CCCC(COC(=O)NCc3cccc(C(F)(F)F)c3)O2)O1 (stereo not given in full) | 0.72 | -0.771 | -0.131 | 0.716 | 0.143 | -0.0816 | -0.345 | -0.213 | 0.465 | 0.362 | 0.331 | 0.0898 (inactive) | -0.124 | -0.14 | 0.138 | 0.345 | 0.131 | 0.462 | -0.0424 | 0.187
COC(=O)CC=C[C@@H](C)[C@@H](C=NOC[C@H]1O[C@H](c2ccccc2)C=C[C@@H]1Oc1ccc(OC)cc1)OC | -0.585 | -1.7 | -0.255 | -1.15 | -1.27 | -0.106 | -0.243 | -0.44 | -0.37 | -0.262 | 0.479 | -0.0708 (inactive) | -0.23 | -0.131 | -0.223 | -0.3 | -0.0842 | -0.379 | 0.303 | -0.766
CCOC(=O)[C@H](CC(C)C)NC(=O)CCC1CC(OC(=O)NCc2cccc3ccccc23)CC2(CCCC(COC(=O)NCc3cccc(C(F)(F)F)c3)O2)O1 (stereo not given in full) | 0.0567 | 1.32 | 0.67 | -0.333 | -0.568 | -0.0643 | -0.0626 | -0.158 | -0.0162 | 0.157 | -0.105 | 0.041 (inactive) | -0.0113 | -0.146 | -0.0249 | 0.0261 | 0.127 | 0.046 | 0.964 | 0.139
COC(=O)CC=C[C@@H](C)[C@@H](C=NO[C@@H]1O[C@H](COC(C)=O)[C@@H](OC(C)=O)[C@H](OC(C)=O)[C@H]1OC(C)=O)NS(=O)(=O)c1ccc(C)cc1 | -0.296 | -0.594 | 0.599 | -0.881 | -1.69 | -0.124 | -0.221 | -0.158 | -0.441 | -1 | -0.228 | 0.504 (inactive) | -0.0111 | -0.0984 | -0.701 | -0.323 | -0.045 | 0.682 | -0.051 | -0.909
CCOC(=O)[C@H](Cc1ccccc1)NC(=O)CCC1CC(OC(=O)NCc2cccc3ccccc23)CC2(CCCC(COC(=O)NCc3ccccc3)O2)O1 (stereo not given in full) | 0.836 | -1.03 | 0.168 | 0.507 | -0.607 | -0.2 | -0.145 | -0.144 | -0.0849 | 0.713 | 0.561 | -0.0662 (inactive) | -0.0204 | -0.155 | 0.452 | 1.06 | -0.398 | 0.712 | 0.0223 | 0.649

From PubChem BioAssay
